According to the supplement of paper PMC11732987, “Enantioselective OTUD7B fragment discovery through chemoproteomics screening and high-throughput optimisation” (Communications Chemistry, 2025):

What was measured:
Test in all cases: log2 ratio of Biotin-Ahx-Ub-VS probe labelling (fragment/DMSO); higher = less target engagement (more negative = stronger competition), active = hit call of the paper (q ≤ 0.05, log2 ratio ≤ -1)
Conditions in all cases: compound concentration: 200 uM; treatment time: 3 h
USP19 = molecular target: T1, USP19 (UniProt O94966)
T1 sequence (whole entry): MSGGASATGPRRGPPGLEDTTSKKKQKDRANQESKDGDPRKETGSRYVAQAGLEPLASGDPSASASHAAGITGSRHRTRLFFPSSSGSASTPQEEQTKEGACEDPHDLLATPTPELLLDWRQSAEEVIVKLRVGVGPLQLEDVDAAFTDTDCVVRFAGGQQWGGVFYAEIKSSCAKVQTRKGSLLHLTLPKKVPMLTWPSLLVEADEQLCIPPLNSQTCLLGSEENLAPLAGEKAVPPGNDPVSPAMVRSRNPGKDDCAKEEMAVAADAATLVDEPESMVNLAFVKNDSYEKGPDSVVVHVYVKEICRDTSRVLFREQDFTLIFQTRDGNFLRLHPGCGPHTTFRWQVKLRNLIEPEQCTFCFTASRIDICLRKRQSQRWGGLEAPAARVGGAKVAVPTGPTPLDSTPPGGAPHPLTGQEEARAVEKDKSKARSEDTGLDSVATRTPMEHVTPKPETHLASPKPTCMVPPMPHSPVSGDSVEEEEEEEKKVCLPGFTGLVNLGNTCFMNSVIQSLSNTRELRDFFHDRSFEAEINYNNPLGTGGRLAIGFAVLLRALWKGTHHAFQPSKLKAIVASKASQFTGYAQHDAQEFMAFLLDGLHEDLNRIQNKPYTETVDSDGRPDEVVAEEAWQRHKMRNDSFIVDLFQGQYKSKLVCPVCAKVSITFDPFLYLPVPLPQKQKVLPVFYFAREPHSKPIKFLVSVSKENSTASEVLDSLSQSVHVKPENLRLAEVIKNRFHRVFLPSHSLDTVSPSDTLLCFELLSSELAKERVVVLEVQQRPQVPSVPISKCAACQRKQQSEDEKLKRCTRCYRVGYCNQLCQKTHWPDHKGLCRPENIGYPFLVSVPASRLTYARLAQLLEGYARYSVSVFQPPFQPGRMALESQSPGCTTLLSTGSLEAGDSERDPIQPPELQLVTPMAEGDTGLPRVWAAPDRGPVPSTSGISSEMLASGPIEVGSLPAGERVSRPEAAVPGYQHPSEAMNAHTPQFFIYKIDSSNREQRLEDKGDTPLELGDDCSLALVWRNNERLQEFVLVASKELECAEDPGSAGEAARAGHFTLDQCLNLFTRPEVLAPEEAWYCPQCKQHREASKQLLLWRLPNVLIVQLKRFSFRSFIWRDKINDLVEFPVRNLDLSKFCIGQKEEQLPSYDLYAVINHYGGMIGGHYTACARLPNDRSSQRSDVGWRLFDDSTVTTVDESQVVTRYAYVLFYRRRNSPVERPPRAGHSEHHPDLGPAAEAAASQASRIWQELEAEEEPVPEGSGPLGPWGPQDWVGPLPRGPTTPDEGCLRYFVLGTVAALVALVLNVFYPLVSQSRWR
Summary of the method: (§1)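 Average log2 ratios of fragment over vehicle were obtained by unpaired t-test from global-median-normalised Spectronaut label-free quantities. Proteins with ≥2 unique peptides were included. HEK293T lysate (495 µg per sample) was treated in triplicate with fragment at 200 µM or vehicle for 3 h, then with Biotin-Ahx-Ub-VS at 0.5 µM final for 1 h, and labelled DUBs were NeutrAvidin-enriched and run by diaPASEF LC-MS/MS.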

USP24 = USP24 (UniProt Q9UPU5)
Chain of USP24 (Q9UPU5 whole entry): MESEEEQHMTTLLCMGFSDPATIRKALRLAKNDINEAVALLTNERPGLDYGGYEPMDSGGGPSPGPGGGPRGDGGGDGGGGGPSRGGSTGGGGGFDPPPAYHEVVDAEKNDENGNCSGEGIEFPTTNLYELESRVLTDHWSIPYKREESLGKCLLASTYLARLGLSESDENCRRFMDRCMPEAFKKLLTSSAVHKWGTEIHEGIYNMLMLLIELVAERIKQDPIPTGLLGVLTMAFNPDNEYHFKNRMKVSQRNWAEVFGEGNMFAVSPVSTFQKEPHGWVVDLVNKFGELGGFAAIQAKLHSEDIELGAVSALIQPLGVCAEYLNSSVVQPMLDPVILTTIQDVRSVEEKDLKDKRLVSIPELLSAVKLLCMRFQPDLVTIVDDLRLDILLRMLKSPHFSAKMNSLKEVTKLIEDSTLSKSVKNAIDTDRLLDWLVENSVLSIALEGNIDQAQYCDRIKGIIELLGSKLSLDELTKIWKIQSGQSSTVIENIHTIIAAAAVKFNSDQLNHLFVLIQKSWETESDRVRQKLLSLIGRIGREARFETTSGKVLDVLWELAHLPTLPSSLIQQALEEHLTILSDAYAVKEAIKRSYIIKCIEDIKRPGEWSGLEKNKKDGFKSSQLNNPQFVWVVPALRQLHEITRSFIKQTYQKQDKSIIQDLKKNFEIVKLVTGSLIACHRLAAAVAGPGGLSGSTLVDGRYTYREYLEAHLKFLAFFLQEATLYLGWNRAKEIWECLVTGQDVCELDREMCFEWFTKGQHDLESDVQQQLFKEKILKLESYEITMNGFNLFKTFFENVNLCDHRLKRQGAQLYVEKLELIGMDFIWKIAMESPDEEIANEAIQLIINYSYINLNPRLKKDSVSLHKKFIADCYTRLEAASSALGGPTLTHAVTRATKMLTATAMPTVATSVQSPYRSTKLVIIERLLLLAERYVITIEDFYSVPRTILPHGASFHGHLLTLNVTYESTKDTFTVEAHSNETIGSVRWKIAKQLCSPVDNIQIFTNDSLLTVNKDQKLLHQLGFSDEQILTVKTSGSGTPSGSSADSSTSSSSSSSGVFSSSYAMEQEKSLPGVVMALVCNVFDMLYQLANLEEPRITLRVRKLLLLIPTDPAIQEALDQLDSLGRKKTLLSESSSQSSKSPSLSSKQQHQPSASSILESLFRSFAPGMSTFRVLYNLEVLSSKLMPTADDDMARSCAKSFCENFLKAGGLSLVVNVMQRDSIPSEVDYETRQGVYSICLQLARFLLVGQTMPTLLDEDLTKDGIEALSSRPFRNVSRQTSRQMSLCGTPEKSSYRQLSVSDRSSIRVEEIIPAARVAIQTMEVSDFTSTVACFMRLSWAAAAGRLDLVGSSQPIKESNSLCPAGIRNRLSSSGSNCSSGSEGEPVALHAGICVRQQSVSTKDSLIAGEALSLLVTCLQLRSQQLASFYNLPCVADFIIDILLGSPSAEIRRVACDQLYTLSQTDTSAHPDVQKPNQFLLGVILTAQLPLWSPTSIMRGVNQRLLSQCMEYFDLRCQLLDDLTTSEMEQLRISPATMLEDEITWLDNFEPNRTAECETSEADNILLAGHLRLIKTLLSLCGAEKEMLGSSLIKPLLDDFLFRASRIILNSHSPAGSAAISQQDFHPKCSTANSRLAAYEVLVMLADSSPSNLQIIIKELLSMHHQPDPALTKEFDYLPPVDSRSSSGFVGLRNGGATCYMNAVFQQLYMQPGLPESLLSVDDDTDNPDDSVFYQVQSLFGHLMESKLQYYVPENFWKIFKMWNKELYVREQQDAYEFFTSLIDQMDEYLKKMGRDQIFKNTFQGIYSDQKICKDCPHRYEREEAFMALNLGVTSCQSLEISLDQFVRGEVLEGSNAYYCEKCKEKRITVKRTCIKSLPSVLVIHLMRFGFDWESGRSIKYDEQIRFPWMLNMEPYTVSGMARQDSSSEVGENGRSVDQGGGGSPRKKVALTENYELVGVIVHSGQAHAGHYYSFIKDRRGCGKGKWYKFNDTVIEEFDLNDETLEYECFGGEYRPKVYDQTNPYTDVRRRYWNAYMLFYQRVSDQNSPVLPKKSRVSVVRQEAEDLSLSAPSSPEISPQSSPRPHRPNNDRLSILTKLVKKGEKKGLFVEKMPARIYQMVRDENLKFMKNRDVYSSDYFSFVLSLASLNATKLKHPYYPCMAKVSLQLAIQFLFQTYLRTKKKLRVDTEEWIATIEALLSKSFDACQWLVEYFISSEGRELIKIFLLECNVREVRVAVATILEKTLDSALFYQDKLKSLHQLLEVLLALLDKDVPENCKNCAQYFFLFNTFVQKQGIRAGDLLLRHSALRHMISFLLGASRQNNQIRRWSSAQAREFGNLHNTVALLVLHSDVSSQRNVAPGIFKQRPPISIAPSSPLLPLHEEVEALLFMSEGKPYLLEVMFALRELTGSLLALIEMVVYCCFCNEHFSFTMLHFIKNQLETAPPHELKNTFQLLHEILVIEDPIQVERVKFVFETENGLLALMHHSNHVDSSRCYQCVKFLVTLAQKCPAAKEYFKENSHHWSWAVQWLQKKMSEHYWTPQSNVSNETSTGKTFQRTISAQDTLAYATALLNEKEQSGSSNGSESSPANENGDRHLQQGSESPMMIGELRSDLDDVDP
Summary of the method: as §1

USP25 = molecular target: T2, USP25 (UniProt Q9UHP3)
T2 sequence (whole entry): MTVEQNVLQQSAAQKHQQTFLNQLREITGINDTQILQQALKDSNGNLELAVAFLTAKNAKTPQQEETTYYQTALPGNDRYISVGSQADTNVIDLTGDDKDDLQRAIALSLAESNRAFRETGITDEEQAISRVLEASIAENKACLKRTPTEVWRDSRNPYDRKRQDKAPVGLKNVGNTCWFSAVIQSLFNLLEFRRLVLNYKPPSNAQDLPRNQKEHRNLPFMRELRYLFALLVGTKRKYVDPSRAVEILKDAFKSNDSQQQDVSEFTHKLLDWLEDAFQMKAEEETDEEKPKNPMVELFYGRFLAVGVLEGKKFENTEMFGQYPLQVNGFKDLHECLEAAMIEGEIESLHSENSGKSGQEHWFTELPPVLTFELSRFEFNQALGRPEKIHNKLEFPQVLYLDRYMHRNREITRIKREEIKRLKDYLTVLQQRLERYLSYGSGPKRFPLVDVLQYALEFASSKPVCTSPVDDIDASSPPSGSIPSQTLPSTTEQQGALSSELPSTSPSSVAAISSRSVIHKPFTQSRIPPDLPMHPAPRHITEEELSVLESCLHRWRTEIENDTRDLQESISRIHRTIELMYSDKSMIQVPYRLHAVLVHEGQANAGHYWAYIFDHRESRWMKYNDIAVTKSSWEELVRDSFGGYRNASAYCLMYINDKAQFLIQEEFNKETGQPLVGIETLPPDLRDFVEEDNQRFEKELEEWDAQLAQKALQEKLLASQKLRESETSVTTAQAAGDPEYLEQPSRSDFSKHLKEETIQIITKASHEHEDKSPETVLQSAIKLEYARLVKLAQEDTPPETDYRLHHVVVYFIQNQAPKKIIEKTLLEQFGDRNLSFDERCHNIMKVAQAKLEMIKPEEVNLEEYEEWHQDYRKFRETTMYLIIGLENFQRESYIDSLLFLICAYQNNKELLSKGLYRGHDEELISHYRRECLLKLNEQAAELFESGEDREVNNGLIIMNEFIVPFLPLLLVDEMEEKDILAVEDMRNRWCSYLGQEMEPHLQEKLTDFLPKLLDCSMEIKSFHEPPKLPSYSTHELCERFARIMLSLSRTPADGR
Summary of the method: as §1

USP28 = molecular target: T3, USP28 (UniProt Q96RU2)
T3 sequence (whole entry): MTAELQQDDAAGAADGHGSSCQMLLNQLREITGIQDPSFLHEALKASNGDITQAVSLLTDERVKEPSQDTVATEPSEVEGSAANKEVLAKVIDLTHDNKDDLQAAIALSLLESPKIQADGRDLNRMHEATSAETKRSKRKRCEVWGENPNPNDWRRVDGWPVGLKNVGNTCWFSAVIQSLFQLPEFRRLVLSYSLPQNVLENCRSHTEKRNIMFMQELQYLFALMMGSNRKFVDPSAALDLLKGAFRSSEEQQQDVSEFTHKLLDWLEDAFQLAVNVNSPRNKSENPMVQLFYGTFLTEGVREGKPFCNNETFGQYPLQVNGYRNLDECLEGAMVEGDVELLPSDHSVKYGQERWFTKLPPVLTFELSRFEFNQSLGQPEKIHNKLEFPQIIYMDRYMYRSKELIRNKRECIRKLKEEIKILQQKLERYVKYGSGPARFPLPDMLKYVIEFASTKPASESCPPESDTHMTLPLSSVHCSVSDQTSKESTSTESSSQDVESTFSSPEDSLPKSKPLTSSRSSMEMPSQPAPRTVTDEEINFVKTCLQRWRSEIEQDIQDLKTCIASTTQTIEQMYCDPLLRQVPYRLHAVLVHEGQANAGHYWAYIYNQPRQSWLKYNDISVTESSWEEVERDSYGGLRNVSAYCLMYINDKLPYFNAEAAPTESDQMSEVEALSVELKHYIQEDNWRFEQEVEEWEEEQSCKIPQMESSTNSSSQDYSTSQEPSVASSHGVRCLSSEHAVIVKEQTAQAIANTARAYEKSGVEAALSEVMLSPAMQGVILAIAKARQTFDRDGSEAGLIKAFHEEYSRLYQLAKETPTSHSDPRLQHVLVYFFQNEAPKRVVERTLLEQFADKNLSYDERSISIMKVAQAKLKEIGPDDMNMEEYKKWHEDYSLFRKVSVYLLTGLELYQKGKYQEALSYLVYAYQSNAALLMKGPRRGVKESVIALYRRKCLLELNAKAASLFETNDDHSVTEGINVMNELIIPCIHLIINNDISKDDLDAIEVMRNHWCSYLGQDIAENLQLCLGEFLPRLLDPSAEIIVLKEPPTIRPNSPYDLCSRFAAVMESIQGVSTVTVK
Summary of the method: as §1

Measured: log2 ratio of Biotin-Ahx-Ub-VS probe labelling

O=C(CCl)NCC(=O)N1CCCC1
inactive: USP19 0.114 | USP24 -0.074 | USP25 0.037 | USP28 -0.302
